Assay results as given in PubChem BioAssay.
Where “and” joins values, the source holds several entries; their conditions need not be identical. Identical values can stand only once. A number with no mark means an inactive call. Calls of active or inactive are those of the source. Unless noted, no stated cut-off is given here; in the data, active means inhibition above about 33%; inactive means the rest.

target: Steroidogenic factor 1 (Homo sapiens) (UniProt Q13285); assay: SF1 (NR5A1) inverse agonists, counter-screen for LRH-1 inverse agonist project, cell-based, luminescence, high throughput (AID 651614; in the data active means inhibition above about 44%;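 further: cells cotransfected with StAR promoter reporter and SF1 expression vector; 0% = vehicle on cells with receptor and 100% = vehicle on cells lacking receptor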); conditions: cell-based SF1 luciferase reporter, at 3.6 µM, hits give high values
Sequence (Q13285 whole entry, looked up): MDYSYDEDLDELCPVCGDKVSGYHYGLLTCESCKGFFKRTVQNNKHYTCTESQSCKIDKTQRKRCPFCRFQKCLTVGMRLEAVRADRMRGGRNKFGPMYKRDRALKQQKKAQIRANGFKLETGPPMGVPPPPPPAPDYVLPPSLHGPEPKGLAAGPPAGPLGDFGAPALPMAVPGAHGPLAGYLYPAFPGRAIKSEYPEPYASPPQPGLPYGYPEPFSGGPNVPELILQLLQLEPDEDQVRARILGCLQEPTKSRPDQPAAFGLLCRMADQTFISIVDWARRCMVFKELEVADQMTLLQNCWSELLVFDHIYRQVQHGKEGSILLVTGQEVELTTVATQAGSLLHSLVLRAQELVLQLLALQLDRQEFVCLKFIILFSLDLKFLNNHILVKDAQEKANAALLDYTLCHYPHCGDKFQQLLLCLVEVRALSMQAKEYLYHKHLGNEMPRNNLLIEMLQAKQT

SMILES | inhibition
C[C@H]1CCC/C=C/[C@@H]2C[C@H](O)C[C@H]2[C@@H](O)/C=C/C(=O)O1 | 80% (active)
CC(C)c1oc(=O)cc2c1[C@@H](O)[C@H]1OC(=O)[C@@]3(C)C[C@@H](O)[C@@H](O)[C@@]2(C)C13 (stereo not given in full) | 90% (active)
CC1CCC/C=C/C2CC(O)CC2C(O)/C=C/C(=O)O1 (stereo not given) | 80.8% (active)
C1=NCCc2c1[nH]c1ccccc21 | 44.8% (active)
CC(=O)OC1C2(CC3N4C(=O)C5(CO)SSC4(CC31O)C(=O)N5C)OC(C)C(C)(C)C2=O (stereo not given) | 98.4% (active)
COc1cc2nc(CN3CC=C(c4ccccc4)CC3)[nH]c(=O)c2cc1OC | 77.1% (active)
C[C@H]1CCC/C=C/[C@@H]2C[C@H](O)C[C@H]2[C@H](O)/C=C/C(=O)O1 | 75% (active) and 80.4% (active)
COC(=O)C[C@]1(C(=O)OC)CN(C#N)N(c2ccc(Cl)cc2)C12c1ccccc1-c1ccccc12 | 58.2% (active)
CCCOC(=O)c1ccc(-[n+]2c(-c3ccccc3)cc(-c3ccccc3)cc2-c2ccccc2)cc1 | 88.8% (active)
CC(C)(O)/C=C/C(=O)C(C)(O)C1C(O)CC2(C)C3CC=C4C(C=C(O)C(=O)C4(C)C)C3(C)C(=O)CC12C (stereo not given) | 78.9% (active)
CNC(=O)c1cccn(Cc2ccc(C(F)(F)F)cc2)c1=O | 54.3% (active)

system: not listed separately; assay: VP16 transactivation reporter inhibitors, counter-screen for LRH-1 inverse agonist project, cell-based, luminescence, high throughput (AID 651615); conditions: Gal4-VP16 luciferase reporter cells, at 3.6 µM, hits give high values

SMILES | inhibition
C[C@H]1CCC/C=C/[C@@H]2C[C@H](O)C[C@H]2[C@@H](O)/C=C/C(=O)O1 | 74.8% (active)
CC(C)c1oc(=O)cc2c1[C@@H](O)[C@H]1OC(=O)[C@@]3(C)C[C@@H](O)[C@@H](O)[C@@]2(C)C13 (stereo not given in full) | 77.4% (active)
CC1CCC/C=C/C2CC(O)CC2C(O)/C=C/C(=O)O1 (stereo not given) | 74.8% (active)
C1=NCCc2c1[nH]c1ccccc21 | -11.6%
CC(=O)OC1C2(CC3N4C(=O)C5(CO)SSC4(CC31O)C(=O)N5C)OC(C)C(C)(C)C2=O (stereo not given) | 97.4% (active)
COc1cc2nc(CN3CC=C(c4ccccc4)CC3)[nH]c(=O)c2cc1OC | 73.8% (active)
C[C@H]1CCC/C=C/[C@@H]2C[C@H](O)C[C@H]2[C@H](O)/C=C/C(=O)O1 | 78.7% (active) and 78.3% (active)
COC(=O)C[C@]1(C(=O)OC)CN(C#N)N(c2ccc(Cl)cc2)C12c1ccccc1-c1ccccc12 | 69.2% (active)
CCCOC(=O)c1ccc(-[n+]2c(-c3ccccc3)cc(-c3ccccc3)cc2-c2ccccc2)cc1 | 96.6% (active)
CC(C)(O)/C=C/C(=O)C(C)(O)C1C(O)CC2(C)C3CC=C4C(C=C(O)C(=O)C4(C)C)C3(C)C(=O)CC12C (stereo not given) | 86.1% (active)
CNC(=O)c1cccn(Cc2ccc(C(F)(F)F)cc2)c1=O | -78.8%

system: transactivating tegument protein VP16 (Human herpesvirus 1); assay: VP16 transactivation reporter inhibitors, counter-screen for SRC2 inhibitor project, cell-based, luminescence, single concentration (AID 652007; in the data active means inhibition above about 36%); conditions: cell-based VP16 transactivation luciferase reporter, at 8.9 µM, hits give high values

SMILES | inhibition
COC(=O)C1=C(c2ccc(-c3ccccc3)c(F)c2)C[C@@H]2CC[C@H]1N2C(=O)N1CCCCC1 | 19.5%
CC(C)c1oc(=O)cc2c1[C@@H](O)[C@H]1OC(=O)[C@@]3(C)C[C@@H](O)[C@@H](O)[C@@]2(C)C13 (stereo not given in full) | 8.02%
COC(=O)c1ccc(NC(=O)CSc2nc3ccc(N4C(=O)C5C6C=CC(C6)C5C4=O)cc3s2)cc1 (stereo not given) | 24.8%
COc1cc2nc(CN3CC=C(c4ccccc4)CC3)[nH]c(=O)c2cc1OC | -4.49%
c1ccc(-c2[nH]c(-c3ccccc3)[n+](CC3CO3)c2-c2ccccc2)cc1 (stereo not given) | 22.1%
COc1ccc(CN2Cc3cnnn3-c3ccccc3C2C#N)cc1 (stereo not given) | 51.6% (active)
CCCOC(=O)c1ccc(-[n+]2c(-c3ccccc3)cc(-c3ccccc3)cc2-c2ccccc2)cc1 | 31.1%
CC(C)(O)/C=C/C(=O)C(C)(O)C1C(O)CC2(C)C3CC=C4C(C=C(O)C(=O)C4(C)C)C3(C)C(=O)CC12C (stereo not given) | 62.2% (active)
CN1C2CCC1/C(=C/c1ccccn1)C(=O)/C2=C\c1ccccn1 | 75% (active)

target: Nuclear receptor coactivator 2 (Homo sapiens) (UniProt Q15596); assay: SRC2 coactivator transcriptional activity inhibitors, confirmation, cell-based, luminescence, HEK293, triplicate (AID 652008;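 active means mean inhibition above 46.5%, the solvent-only control mean plus 3 SD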;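 further: 0% = DMSO-treated cells and 100% = Gossypol at 36 µM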); conditions: HEK293 GAL4-SRC2 luciferase reporter, at 8.9 µM, hits give high values
Sequence (Q15596 whole entry, looked up, the tested form may be a part): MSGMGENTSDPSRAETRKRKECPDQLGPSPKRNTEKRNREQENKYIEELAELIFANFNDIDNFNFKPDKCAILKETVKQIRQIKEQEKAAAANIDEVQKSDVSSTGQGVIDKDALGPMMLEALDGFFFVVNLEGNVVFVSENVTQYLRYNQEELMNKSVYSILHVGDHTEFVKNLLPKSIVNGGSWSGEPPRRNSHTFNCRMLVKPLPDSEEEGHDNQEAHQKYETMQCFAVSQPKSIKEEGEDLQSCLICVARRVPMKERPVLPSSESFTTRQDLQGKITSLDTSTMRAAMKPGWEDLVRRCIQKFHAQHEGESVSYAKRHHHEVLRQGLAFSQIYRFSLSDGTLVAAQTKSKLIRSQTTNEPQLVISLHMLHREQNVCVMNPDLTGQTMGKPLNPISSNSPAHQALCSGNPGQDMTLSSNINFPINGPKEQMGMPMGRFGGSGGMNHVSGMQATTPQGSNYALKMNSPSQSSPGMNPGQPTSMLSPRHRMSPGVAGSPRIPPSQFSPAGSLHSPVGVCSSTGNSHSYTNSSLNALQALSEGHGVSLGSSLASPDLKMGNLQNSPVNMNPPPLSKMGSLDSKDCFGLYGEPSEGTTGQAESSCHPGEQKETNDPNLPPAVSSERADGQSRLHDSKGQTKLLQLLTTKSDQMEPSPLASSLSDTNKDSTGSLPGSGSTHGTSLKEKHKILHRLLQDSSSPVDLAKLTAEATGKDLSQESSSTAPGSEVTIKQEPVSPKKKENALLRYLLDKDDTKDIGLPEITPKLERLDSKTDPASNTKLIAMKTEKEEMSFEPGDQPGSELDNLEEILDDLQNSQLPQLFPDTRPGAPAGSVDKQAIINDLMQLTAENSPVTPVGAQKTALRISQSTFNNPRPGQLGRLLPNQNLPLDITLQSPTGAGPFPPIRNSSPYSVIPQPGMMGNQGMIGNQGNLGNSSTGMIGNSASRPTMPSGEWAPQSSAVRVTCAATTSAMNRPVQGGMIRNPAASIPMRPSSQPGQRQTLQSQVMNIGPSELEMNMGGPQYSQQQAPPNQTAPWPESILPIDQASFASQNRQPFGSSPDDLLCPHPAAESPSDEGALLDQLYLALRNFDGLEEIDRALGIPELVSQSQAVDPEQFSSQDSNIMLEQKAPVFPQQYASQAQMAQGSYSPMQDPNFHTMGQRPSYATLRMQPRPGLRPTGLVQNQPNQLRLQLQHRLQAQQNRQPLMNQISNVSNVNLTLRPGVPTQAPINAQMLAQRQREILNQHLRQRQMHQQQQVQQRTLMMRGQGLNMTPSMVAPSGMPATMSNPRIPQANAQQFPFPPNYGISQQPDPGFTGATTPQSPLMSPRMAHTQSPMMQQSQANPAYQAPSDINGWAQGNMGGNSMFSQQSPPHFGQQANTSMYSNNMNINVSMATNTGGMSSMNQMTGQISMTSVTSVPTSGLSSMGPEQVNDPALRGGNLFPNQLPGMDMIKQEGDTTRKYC

SMILES | inhibition
COC(=O)C1=C(c2ccc(-c3ccccc3)c(F)c2)C[C@@H]2CC[C@H]1N2C(=O)N1CCCCC1 | 35.4%
CC(C)c1oc(=O)cc2c1[C@@H](O)[C@H]1OC(=O)[C@@]3(C)C[C@@H](O)[C@@H](O)[C@@]2(C)C13 (stereo not given in full) | 13.1%
COC(=O)c1ccc(NC(=O)CSc2nc3ccc(N4C(=O)C5C6C=CC(C6)C5C4=O)cc3s2)cc1 (stereo not given) | -3.51%
COc1cc2nc(CN3CC=C(c4ccccc4)CC3)[nH]c(=O)c2cc1OC | 24.4%
c1ccc(-c2[nH]c(-c3ccccc3)[n+](CC3CO3)c2-c2ccccc2)cc1 (stereo not given) | 30.2%
COc1ccc(CN2Cc3cnnn3-c3ccccc3C2C#N)cc1 (stereo not given) | 49.8% (active)
CCCOC(=O)c1ccc(-[n+]2c(-c3ccccc3)cc(-c3ccccc3)cc2-c2ccccc2)cc1 | 31.8%
CC(C)(O)/C=C/C(=O)C(C)(O)C1C(O)CC2(C)C3CC=C4C(C=C(O)C(=O)C4(C)C)C3(C)C(=O)CC12C (stereo not given) | 96.5% (active)
CN1C2CCC1/C(=C/c1ccccn1)C(=O)/C2=C\c1ccccn1 | 70.9% (active)
